An excerpt weighted towards active compounds, which were near 11% of everything screened.
NPR1 antag – human Npr1 receptor antagonism. P16066. HEK293 hNpr1 GloSensor cGMP, ANP-stimulated luminescence. Potency, µM (highest dose often 46.3 µM), for inactives: at the highest dose activity change, negative = inhibition, usual class: inhibitors. hit rate 1.6% among 76,000. AID 1347048; calls by dose curve; also: nearly all actives have a fitted effect of over 60% in size
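Compound pre-incubated 30 min at room temperature on GloSensor-loaded HEK293 cells stably carrying hNpr1 and the pGS-40F cGMP biosensor. Stimulation uses hNppA at 0.1 nM final; luminescence is taken at baseline and 20 min post-agonist.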
FLuc inh – inhibitors of firefly (Photinus pyralis) luciferase; P08659; purified P. pyralis luciferase, luminescence, biochemical; Potency, µM (titrated, usually from 115 µM), hits mostly inhibitors; hit rate 2.5% among 76,000; also: nearly all actives have a fitted effect of over 65% in size
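Purified 10nM P. pyralis luciferase with 10uM D-luciferin and 10uM ATP in 50mM Tris acetate pH 7.5, 10mM Mg acetate, 0.01% Tween-20, 0.05% BSA. qHTS titration; luminescence read by CCD imager.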
3T3 cytotox – cytotoxic compounds in NIH 3T3 cells. NIH 3T3 viability, CellTiter-Glo ATP luminescence, 48-72 h. Potency, µM (highest dose often 96.7 µM), inactives show at the top dose activity change, negative = cytotoxicity, most hits filed as inhibitors. hit rate 4.3% among 94,000; also: nearly all actives have a fitted effect of over 55% in size
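Luminescent ATP readout (CellTiter-Glo, 10 min RT) after 48 or 72 hr compound exposure of NIH 3T3 cells seeded at 400 cells/well in 1536-well format; quantitative HTS.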
HEK cytotox – kills HEK 293 cells; hit rate 6.6% among 94,000; HEK 293 viability, ATP luminescence (CellTiter-Glo), 48-72 h; Potency, µM (series often up to 115 µM), for the others: top-dose activity change, negative = cytotoxicity, usual class: inhibitors; also: nearly all actives have a fitted effect of over 60% in size
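250 HEK 293 cells/well; compound by pintool; incubated 48 or 72 hr at 37 degree Celsius; CellTiter-Glo added, 10 min RT, luminescence imaged.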
An asterisk follows results filed as active; i = inactive; ? = inconclusive; nt = no result shown; [ ] = another dose, or the depositor's remark. Unless noted, calls follow the shape of the dose curve; as a rule, active = well fitted curve in the direction sought with a large enough effect; inconclusive = small, poorly fitted or top-dose-only effect, or another doubt; inactive = no such curve, though single readings can be large; an effect the other way counts as inactive or inconclusive. % is scaled to controls: 0 for no effect and ±100 for the full control effect; potency is read from the fitted curve at half-maximal effect.

SMILES | NPR1 antag | FLuc inh | 3T3 cytotox | HEK cytotox
c1ccc(CN(Cc2nc(-c3ccccn3)no2)CC2CC2)cc1 | -1% | i | 1% | ?
CCCCN(Cc1ccccc1)Cc1nc(-c2ccc(C(=O)OC)cc2)no1 | -8% | 8.9µM* | -11% | -11%
COCCNC(=O)c1cnc2c(c1)N(C(=O)Cc1ccc(C(C)C)cc1)CCC2 | 1%[70.6 µM] | i | -14%[138 µM] | ?
O=C(CCc1conc1-c1cccc(F)c1)NCc1ccc(F)cc1 | -6% | 45µM* | ? | ?
COc1ccccc1-c1cnc(Nc2cccc(N[S+](C)(=O)[O-])c2)c2c1CCO2 | 32µM* | ? | 20µM* | 40µM*
O=C(Nc1ccc2c(N3CCCC3)ncnc2c1)c1cccc(Br)c1 | -19% | i | ? | ?
Cc1ccccc1-c1ccc2c(n1)CN(Cc1ccccc1)C(=O)CO2 | -4%[70.6 µM] | i | ? | ?
c1ccc(CN2CC(CNc3cccnc3)C3(C2)CN(c2ccccc2)C3)cc1 (configuration not stated) | -4%[70.6 µM] | i | 50µM* | ?
COc1ccc(NC(=O)c2cnc3c(c2)N(C(=O)Cc2ccc(C(C)C)cc2)CCC3)cc1OC | ? | i | ? | 32µM*
Cc1cccc(OCC(=O)Nc2cccc(-c3nnc4n3CCCC4)c2)c1 | -17% | i | -29% | ?
Cc1nn2c(c1-c1ccccc1N1CCCC1)N(C(=O)C1CCOCC1)CCC2 | -2%[70.6 µM] | i | ? | 100µM*
Cc1ncc2n1C(=O)N(C1CCN(Cc3ccc(OC(F)(F)F)cc3)CC1)C2 | ? | i | ? | 14µM*
CNC(=O)c1cc(C2CC2)nc2c1c(C1CCCN1C(=O)c1ccc(C(F)(F)F)cc1)nn2C (configuration not stated) | nt | nt | -34% | -24%
COc1ccc(N2CCN(C(=O)C3CC(=O)N(c4n[nH]c5cccc(F)c45)C3)CC2)cc1 (configuration not stated) | -15% | i | -14% | 40µM*
Cc1cn2nc(C(=O)Nc3ccc(N(C)C)cc3)cc2c(N(C)Cc2ccccc2)n1 | -10% | 2.5µM* | ? | ?
Cc1ccc(NC2=N[C@H]3[C@@H](O)[C@H](O)C[C@H](C(=O)N4CCC(C(N)=O)CC4)[C@H]3S2)cc1 | -1%[70.6 µM] | 50µM* | 1%[174 µM] | -4%[172 µM]
C=CCn1cc2c3c(cccc31)[C@H](CC(C)C)N[C@H](C(=O)NCCC)C2 | 1%[70.6 µM] | i | 71µM* | 50µM*
COc1cccc2c1OCCCN(c1cc(C3CC(O)C3)nc(N)n1)C2 (configuration not stated) | -30% | i | 13µM* | ?
O=C1NC2(CCCN(CC3CC3)C2)Oc2ccccc21 (configuration not stated) | 0%[70.6 µM] | i | -19%[138 µM] | -15%[172 µM]
Cc1cc(C(=O)N2CCC3(CC2)Nc2ccccc2NC3=O)c2ccccc2n1 | -4% | i | -7% | -15%
CN(C)Cc1ccc(-c2cc(-c3ccncc3)c3cncn3c2)cc1 | -2%[70.6 µM] | ? | ? | 89µM*
Cc1noc(C)c1-c1cc2cc(CN3CCN(C)CC3)oc2c(NC2CCN(C)CC2)n1 | 2%[70.6 µM] | i | 89µM* | ?
CC(=O)Nc1ccc(C(=O)N2CCC3(CC2)N=C(c2cccc(Br)c2)NO3)cc1 | -26% | i | ? | ?
CCc1ccc(CNC(=O)C2CCN(C(=O)c3ncn4c3COC(c3ccc(F)cc3)C4)CC2)cc1 (configuration not stated) | 0% | ? | -11% | -16%
COc1ccc(-n2c(=O)c3c(n2Cc2ccccc2)CN(CC2CCOC2)CC3)cc1 (configuration not stated) | -9%[70.6 µM] | i | ? | -11%[172 µM]
CN(Cc1ccccc1)C(=O)[C@@]12CCCC[C@H]1N(C)C(=O)CC2 | 2% | i | -10% | -20%
O=C1CC(c2ccccc2)N(Cc2ccc(F)c(F)c2)CCCCCN1 (configuration not stated) | -21% | i | 40µM* | ?
C=CCNC(=O)CCc1c(C)nn(-c2ccc(F)cc2)c1Oc1ccc(F)cc1F | -14% | i | ? | 35µM*
